Source: PubChem BioAssay
CRE-bla Fsk: alters forskolin-stimulated CRE reporter signaling in CHO cells; CHO CRE-bla reporter (cAMP response element driving beta-lactamase), forskolin EC10, beta-lactamase ratio; Potency, µM (doses to about 38.2 µM), without a hit: at the highest dose activity change, negative = inhibition, most hits filed as activators; AID 662; hit rate 2.5% among 71,000; active means well fitted activation curve with a large enough effect in the signal ratio, with a control signal flat, not every such curve was filed as active; inconclusive means small, poorly fitted or top-dose-only effect, or effect the other way, or a change in a side signal; the % refers to the signal ratio; further: % of control where 0% means no effect
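Beta-lactamase reporter under a cAMP responsive element in CHO cells; compounds tested in titration series against EC10 NKH 477, 3 h at 37 °C. Read-out: CCF4 FRET ratio 460nm/530nm (excitation 405nm) giving %Activity, fitted to AC50.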
Tau fil binding: binds recombinant human tau filaments; P10636; recombinant tau filaments, thioflavin S fluorescence, 15 h; filaments grown with octadecylsulfate alongside compound; Potency, µM (titrated, usually from 57.1 µM), for the others: at the top dose activity change, negative = inhibition; hit rate 2% among 71,000; AID 596;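 further: on the % scale 0 is the no-effect control and ±100 the full control effect; actives lower thioflavin S fluorescence by blocking filaments or displacing dye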
Target sequence (P10636 whole entry, looked up): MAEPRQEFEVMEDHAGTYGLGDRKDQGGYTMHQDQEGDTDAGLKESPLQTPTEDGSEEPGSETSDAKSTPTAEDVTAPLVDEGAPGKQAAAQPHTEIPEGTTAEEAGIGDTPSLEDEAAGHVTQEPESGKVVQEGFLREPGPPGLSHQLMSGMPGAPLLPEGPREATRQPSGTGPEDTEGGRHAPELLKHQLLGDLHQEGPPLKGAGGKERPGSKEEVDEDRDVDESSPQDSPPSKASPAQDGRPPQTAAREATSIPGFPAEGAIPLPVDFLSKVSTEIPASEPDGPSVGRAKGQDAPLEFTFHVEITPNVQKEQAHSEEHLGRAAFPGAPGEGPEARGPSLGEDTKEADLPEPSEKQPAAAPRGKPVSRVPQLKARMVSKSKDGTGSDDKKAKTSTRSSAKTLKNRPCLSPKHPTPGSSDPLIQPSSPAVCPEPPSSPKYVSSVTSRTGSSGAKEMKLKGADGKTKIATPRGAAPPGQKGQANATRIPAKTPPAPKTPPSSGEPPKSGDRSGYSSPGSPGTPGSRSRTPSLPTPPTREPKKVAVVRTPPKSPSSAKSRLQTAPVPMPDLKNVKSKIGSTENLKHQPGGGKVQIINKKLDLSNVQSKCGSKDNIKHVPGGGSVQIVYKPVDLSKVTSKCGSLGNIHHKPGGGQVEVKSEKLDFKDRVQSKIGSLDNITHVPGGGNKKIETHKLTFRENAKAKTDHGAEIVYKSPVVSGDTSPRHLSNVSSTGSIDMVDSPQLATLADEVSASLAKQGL
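Tau 2 uM in ThS buffer dispensed; compound added; 60 uM ODS added (finals 1 uM tau, 30 uM ODS); 15 h 37 C; fluor ex450/em510.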
HEK293 cAMP cs: parental HEK293 cAMP activation (counter-screen); parental HEK293 CNG cAMP sensor, membrane potential fluorescence; Potency, µM (titrated, usually from 57.1 µM), for inactives: at the top dose activation, usual class: activators; hit rate 2.5% among 73,000; further: % of control where 0% means no effect; nearly all actives have a fitted effect of over 55% in size
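Counterscreen for endogenous-receptor signalling: CNG-channel HEK 293 cells report cAMP rise by membrane depolarization. After 60 min dye equilibration with 100 uM RO 20-1724, compounds incubated 30 min before bottom-read fluorescence at 590 nm.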
TSHR ag: TSH receptor (human) agonism; P16473; HEK293-CNG-TSHR cells (CNG channel as cAMP sensor), membrane potential dye, cAMP; Potency, µM (titrated, usually from 57.1 µM), without a hit: at the top dose activation, usual class: activators; hit rate 0.48% among 73,000; AID 926; active means well fitted activation curve with a large enough effect in the main read-out, with a control signal flat, not every such curve was filed as active; inconclusive means small, poorly fitted or top-dose-only effect, or a change in a side signal; inactive means no such curve, though single readings can be large or run the other way; % of control where 0% means no effect;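 further: the control signal comes from parental cells without the receptor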
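cAMP rise detected as CNG-channel membrane depolarization by fluorescent dye (emission 590 nm), 30 min after compound, following 60 min dye loading containing 100 uM RO 20-1724 at room temperature. Cells: TSHR/CNG HEK 293, with parental CNG HEK 293 as control.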
ERK AVP block: inhibitors of vasopressin-stimulated ERK signaling pathway | hit rate 0.99% among 72,000 | AID 995 | HEK293-V1b, vasopressin-stimulated pERK AlphaScreen | Potency, µM (top dose mostly 57.5 µM), for the others: at the top dose activity, negative = inhibition, hits mostly inhibitors; further: on the % scale 0 is the no-effect control and ±100 the full control effect; nearly all actives have a fitted effect of over 55% in size
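HEK293 cells stably expressing V1b receptor, preincubated 30 min at 37 °C with compound, then stimulated 5 min with 25 nM vasopressin. Phospho-ERK by AlphaScreen SureFire after 5 h RT; normalized to DMSO and vasopressin; AC50 by Hill fit.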
Starred values were filed as active, the others as inactive; ! = a repeat was not active; [ ] = dose if it differs, or a comment. An excerpt weighted towards active compounds, which were near 7.4% of everything screened. Unless noted, the call rests on the fitted dose curve; in most records, active means well fitted curve in the direction sought with a large enough effect; inconclusive means small, poorly fitted or top-dose-only effect, or another doubt; inactive means no such curve, though single readings can be large; an effect the other way counts as inactive or inconclusive. Potency means the concentration at half of the fitted maximal effect.

What do the screens show for `COc1ccccc1-c1cc(C(F)(F)F)nc(N2CCOCC2)n1`?
CRE-bla Fsk: 19.6%; Tau fil binding: -3.4%; HEK293 cAMP cs: 20µM*; TSHR ag: inconclusive; ERK AVP block: 2.9%

Results for N=c1c(C(=O)NCc2ccco2)cc2c(=O)n3ccccc3nc2n1Cc1ccccc1 ?
CRE-bla Fsk: 10µM*; Tau fil binding: inconclusive; HEK293 cAMP cs: -129.1%; TSHR ag: inconclusive; ERK AVP block: inconclusive

Results for CN(Cc1ccco1)c1ccnc(-c2ccccc2C(F)(F)F)n1 ?
CRE-bla Fsk: 1.6%; Tau fil binding: -0.4%; HEK293 cAMP cs: 22.5%; TSHR ag: 7.5%; ERK AVP block: 12.4%

Results for O=c1oc2ccccc2n1Cn1c(=O)oc2ccccc21 ?
CRE-bla Fsk: -0.5%; Tau fil binding: 11.7%; HEK293 cAMP cs: 26.7%; ERK AVP block: 23.0%

How did CCOCC(=O)Nc1c(C(=O)OCC)oc2ccccc12 do in these assays?
CRE-bla Fsk: 10µM*; Tau fil binding: -7.0%; HEK293 cAMP cs: inconclusive; TSHR ag: inconclusive; ERK AVP block: 19.1%

Results for Clc1ccccc1C(Nc1ncccn1)Nc1ncccn1 ?
CRE-bla Fsk: -3.4%[7.6 µM]; Tau fil binding: -0.7%[11.4 µM]; HEK293 cAMP cs: -1.2%[11.4 µM]; TSHR ag: -0.9%[11.4 µM]; ERK AVP block: 13.7%[11.5 µM]

What do the screens show for `COCCn1c(=O)c(-c2ccc(Cl)cc2)nc2cncnc21`?
CRE-bla Fsk: 10µM*; Tau fil binding: 29.3%; HEK293 cAMP cs: inconclusive; TSHR ag: inconclusive; ERK AVP block: -30.8%

Results for N#CCCn1c2ccccc2c2nc3ccccc3nc21 ?
CRE-bla Fsk: 3.16µM*; Tau fil binding: 25.6%; HEK293 cAMP cs: 23.1%; TSHR ag: 7.0%; ERK AVP block: inconclusive

What do the screens show for `COCCn1c(=S)[nH]c2cc(C(=O)N3CCN(Cc4ccc5c(c4)OCO5)CC3)ccc2c1=O`?
CRE-bla Fsk: inconclusive; Tau fil binding: -2.9%; HEK293 cAMP cs: 26.7%; TSHR ag: 16.1%; ERK AVP block: -12.8%

What do the screens show for `CC(=O)Nc1nc(-c2ccc(Cl)cc2)nc(C)c1C(C)=O`?
CRE-bla Fsk: inconclusive; Tau fil binding: -10.2%[11.4 µM]; HEK293 cAMP cs: -2.0%[11.4 µM]; TSHR ag: -4.0%[11.4 µM]; ERK AVP block: -11.3%

Results for O=C(NCCN1CCOCC1)c1ccc(Cc2nc3ccccc3[nH]2)cc1 ?
HEK293 cAMP cs: -8.0%; TSHR ag: 0.3%

Results for CCc1c(C)nc2cc(-c3cc(OC)cc(OC)c3)nn2c1N1CCCC1 ?
CRE-bla Fsk: 2.51µM*; Tau fil binding: 9.8%; HEK293 cAMP cs: 20µM*; TSHR ag: inconclusive; ERK AVP block: 5.1%

What do the screens show for `COc1cc(-c2nc3oc4ccccc4c(=O)c3c(=O)n2Cc2ccco2)cc(OC)c1OC`?
CRE-bla Fsk: 2.51µM*; Tau fil binding: 0.8%; HEK293 cAMP cs: -5.2%; TSHR ag: -10.5%; ERK AVP block: -22.8%

How did COc1ccc(NC(=O)Nc2ccc(N(C)C)cc2)cc1 do in these assays?
CRE-bla Fsk: -5.6%; Tau fil binding: 15.8µM*; HEK293 cAMP cs: -6.8%; TSHR ag: 45.0%; ERK AVP block: -12.1%

What do the screens show for `COC(=O)[C@@]1(Cc2ccc(F)cc2)[C@H]2c3cc(C(=O)N(C)C)n(Cc4ccc(Cl)c(C(F)(F)F)c4)c3C[C@H]2CN1C(=O)c1ccccc1`?
CRE-bla Fsk: 5.6%; Tau fil binding: 25.5%; HEK293 cAMP cs: inconclusive; TSHR ag: inconclusive; ERK AVP block: 9.0%

Results for O=C1c2c(O)cc(O)cc2O[C@@H](c2ccc(O)c(O)c2)[C@H]1O ?
CRE-bla Fsk: -4.0%; Tau fil binding: -8.1%; HEK293 cAMP cs: 8.8%; TSHR ag: 12.9%; ERK AVP block: 36.6%

How did CC1(C)CC(N2CCN(c3ccccc3)CC2)=CC(=[N+]2CCCC2)C1 do in these assays?
CRE-bla Fsk: -3.6%; Tau fil binding: 10.3%; HEK293 cAMP cs: 7.94µM*; TSHR ag: inconclusive; ERK AVP block: -9.6%

Results for CCOC(=O)N1CCC(NC(=O)CSCc2nc(-c3sccc3C)oc2C)CC1 ?
CRE-bla Fsk: 17.8%; Tau fil binding: 9.8%; HEK293 cAMP cs: 17.0%; TSHR ag: 26.3%; ERK AVP block: -22.6%

What do the screens show for `COc1ccc(NC(=O)Nc2nccs2)cc1`?
CRE-bla Fsk: -11.5%; Tau fil binding: -5.6%; HEK293 cAMP cs: 13.4%; ERK AVP block: -16.9%

Results for Cc1nc2cnc(Oc3cccc(Cl)c3)nc2n(CCC#N)c1=O ?
CRE-bla Fsk: -0.8%; Tau fil binding: -3.2%; HEK293 cAMP cs: inconclusive; TSHR ag: inconclusive; ERK AVP block: 4.5%

How did O=C(CCc1ccc(O)cc1)c1c(O)cc(O)cc1O[C@@H]1O[C@@H](CO)[C@@H](O)[C@@H](O)[C@H]1O do in these assays?
CRE-bla Fsk: -1.0%; Tau fil binding: inconclusive; HEK293 cAMP cs: 7.4%; TSHR ag: -3.0%

What do the screens show for `CC1CCC2C(C1)c1sc(=O)[nH]c1SC2(C)C` (configuration not stated)?
CRE-bla Fsk: 10µM*; Tau fil binding: 29.1%; HEK293 cAMP cs: 20.6%; ERK AVP block: 7.9%

How did O=C(O)CCSc1nc2ccccc2s1 do in these assays?
CRE-bla Fsk: -4.2%; Tau fil binding: -5.2%; HEK293 cAMP cs: 22.2%; ERK AVP block: -10.1%

Results for COc1cc(S(=O)(=O)N2CCCCCC2)c(OC)cc1Br ?
CRE-bla Fsk: -6.4%; Tau fil binding: -7.6%; HEK293 cAMP cs: 15.8µM*; TSHR ag: inconclusive; ERK AVP block: 12.9%

How did Cc1nc2ccccc2c(=O)n1/N=C/c1ccncc1 do in these assays?
CRE-bla Fsk: 24.6%; Tau fil binding: 0.7%; HEK293 cAMP cs: -6.9%; TSHR ag: -6.8%; ERK AVP block: inconclusive

How did Cn1c(C(=O)N2COCC2(C)C)cc2c(=O)n3ccccc3nc21 do in these assays?
CRE-bla Fsk: 10µM*; Tau fil binding: 4.1%; HEK293 cAMP cs: inconclusive; TSHR ag: inconclusive; ERK AVP block: 13.1%

What do the screens show for `O=C(CSCc1cccc(F)c1)N1CCN(c2ccccc2)CC1`?
CRE-bla Fsk: -12.1%; Tau fil binding: 3.7%; HEK293 cAMP cs: 31.6µM*; TSHR ag: inconclusive; ERK AVP block: -0.8%

What do the screens show for `O=C(CSCc1nc2ccccc2[nH]1)N1CCN(c2ccc(F)cc2)CC1`?
CRE-bla Fsk: -17.7%; Tau fil binding: 20µM*; HEK293 cAMP cs: 15.8%; TSHR ag: 25.7%; ERK AVP block: -29.9%

How did Nc1c(C(=O)NCc2ccco2)nnn1Cc1ccccc1 do in these assays?
CRE-bla Fsk: inconclusive; Tau fil binding: 11.5%; HEK293 cAMP cs: inconclusive; TSHR ag: inconclusive; ERK AVP block: 5.6%
